Results: PubChem BioAssay AID1851 (National Center for Advancing Translational Sciences (NCATS), 2009)
Screen size: about 16,000 compounds; about 2,600 (16%) were called active. Not shown: some 20% with an inconclusive outcome. The list is a sample of the results. Values without a mark were called inactive. The call rests on the fitted dose curve; in most records, active means well fitted curve in the direction sought with a large enough effect; inconclusive means small, poorly fitted or top-dose-only effect, or effect the other way; inactive means no such curve, though single readings can be large or run the other way.

Molecular target: Cytochrome P450 2D6 (Homo sapiens) (UniProt P10635)
Sequence (P10635 whole entry, looked up): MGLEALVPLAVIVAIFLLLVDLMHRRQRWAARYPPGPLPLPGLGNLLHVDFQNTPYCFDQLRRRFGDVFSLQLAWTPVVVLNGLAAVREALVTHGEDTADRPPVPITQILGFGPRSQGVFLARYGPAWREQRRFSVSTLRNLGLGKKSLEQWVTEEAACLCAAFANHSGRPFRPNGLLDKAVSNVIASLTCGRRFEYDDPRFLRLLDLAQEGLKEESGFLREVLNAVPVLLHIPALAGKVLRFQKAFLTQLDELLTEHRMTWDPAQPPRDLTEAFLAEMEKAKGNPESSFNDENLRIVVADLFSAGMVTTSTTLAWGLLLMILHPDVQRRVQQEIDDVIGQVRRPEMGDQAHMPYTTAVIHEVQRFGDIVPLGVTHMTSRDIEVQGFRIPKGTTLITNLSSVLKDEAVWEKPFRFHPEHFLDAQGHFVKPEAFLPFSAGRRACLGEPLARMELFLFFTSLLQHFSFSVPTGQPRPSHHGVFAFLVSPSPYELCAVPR
Assay: Cytochrome panel assay with activity outcomes
Settings: recombinant CYP, pro-luciferin dealkylation, luminescence, p450-cyp2d6; series mostly up to 57.1 µM; activity, negative = inhibition: at the top concentration
On the % scale 0 is the no-effect control and ±100 the full control effect.

| SMILES | activity, negative = inhibition | AC50 |
| --- | --- | --- |
| Cc1ccc(S(=O)(=O)ON=C2CCN(S(=O)(=O)c3ccccc3)CC2)cc1 | -26.8% |  |
| Cc1ccc(S(=O)(=O)NCCn2c(C)cc3ccccc32)cc1 |  | 8.91 µM (active) |
| CCCCC1=NN2C(=N)CC(=O)N=C2S1 |  | inactive |
| CC1CCCN(C/C=C/c2ccccc2[N+](=O)[O-])C1 (stereo unspecified) |  | 1 µM (active) |
| CC1CC(OCC(O)CN2CCN(Cc3ccccc3)CC2)CC(C)(C)C1 (stereo unspecified) | -25.2% |  |
| COc1ccc2ccccc2c1/C=C\C(=O)c1ccccc1 | 7.33% [at 11.4 µM] |  |
| CN(C)S(=O)(=O)c1ccc(NC(=O)c2cc(F)c(F)cc2Cl)cc1 | -9.35% |  |
| Cc1cc(N2CCN(C)CC2)n2nc(-c3ccc(Cl)cc3)nc2n1 | 15% [at 11.4 µM] |  |
| CCOC(=O)C1=C(c2ccccc2)N=c2s/c(=C\c3ccc(O)cc3)c(=O)n2C1c1cccs1 (stereo unspecified) | -6.93% |  |
| Cc1sc2ncnc(OCC(=O)NC(C)C)c2c1C | -7.35% |  |
| O=C(N/C(=C\c1cccs1)C(=O)N1CCCCCC1)c1ccccc1 | 36.2% |  |
| CCOC(=O)C1=C(O)/C(=C\c2ccc(OC)c(OC)c2)N=C1C | -2.52% |  |
| O=C(c1ccc2ncsc2c1)N1CCN(c2ccc(O)cc2)CC1 | 4.08% |  |
| Cc1ccccc1-c1cncnc1NCc1cccnc1 |  | 15.8 µM (active) |
| O=C(c1cnccn1)N1CCC2(CC1)CN(c1ccncc1)C2 | -4.27% |  |
| COC(=O)[C@@H]1O[C@@H](SCCN)[C@@H](O)[C@H](O)[C@H]1O | -0.405% [at 11.4 µM] |  |

| SMILES | activity, negative = inhibition | AC50 |
| --- | --- | --- |
| COc1cc(NC(=O)c2cc3ccccc3o2)c(OC)cc1Br | -2.15% |  |
| COc1ccc(CCNc2cc(-c3ccccc3)nc3ncnn23)cc1 | -25.9% |  |
| S=C(NCc1ccco1)N1CCN(C(c2ccccc2)c2ccccc2)CC1 |  | 7.94 µM (active) |
| COc1ccc(Nc2ncc3nc(-c4cccs4)c(=O)n(Cc4cccc(OC)c4)c3n2)cc1 | 4.4% |  |
| Cc1cccc(NC(=O)C2(c3ccccc3)CC2(Cl)Cl)c1 (stereo unspecified) |  | 17.8 µM (active) |
| CCCC/C=C/C(NC(=O)c1cccs1)c1ccccc1 (stereo unspecified) | 1.02% |  |
| COc1ccc(C(=O)N2CCC3(CC2)CN(C(=O)NC(C)C)C3)cc1 | -1.29% |  |
| COc1ccc(-n2c(=O)cnc3cnc(Oc4ccccc4)nc32)cc1 | -3.04% |  |
| O=C(N/N=C/c1ccccn1)c1ccc(Br)o1 | 11.8% |  |
| Cc1cccc(C(CC(=O)N2CCCC2)c2ccccc2)c1O (stereo unspecified) | -13.7% |  |
| COn1c(SCc2ccc(C)cc2C)nc2ccccc2c1=O |  | 6.31 µM (active) |
| N[C@H](Cn1ccc(=O)n(Cc2ccccc2C(=O)O)c1=O)C(=O)O | 1.32% |  |
| Cc1cc(Cl)ccc1OCC(=O)Nc1nc(N)nc(N)n1 | 14% [at 11.4 µM] |  |
| CC(C)COCC1CC2(CC(C)(c3csc(N)n3)OC2=O)C(=O)O1 (stereo unspecified) | -21.1% |  |
| COc1ccc(Oc2ncc3nc(-c4cccs4)c(=O)n(Cc4cccc(OC)c4)c3n2)cc1 | -14.7% |  |
